# PubChem BioAssay (NCATS)
# Values joined by “and” are separate entries in the source; they are usually repeats but may differ in a detail not shown here. Identical values can stand only once. Records with an inconclusive call do not appear. Active and inactive are the calls of the source. Calls come from the whole dose curve; as a rule, active = well fitted inhibition curve with a large enough effect; inconclusive = small, poorly fitted or top-dose-only effect; inactive = flat fitted curve, though single readings scatter.
# Tested on: KB-3-1
# Assay: Cytotoxic Profiling of Annotated Libraries Using Quantitative High-Throughput Screening (AID 1296008); note: nearly all actives have a fitted effect of over 60% in size
# Conditions: Five cell lines viability, CellTiter-Glo ATP luminescence, 48-72 h; max response: stronger effect = lower value
# Procedure, shortened: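 Cells exposed to compounds for 48 or 72 hr at 37 degrees Celsius. Viability read as ATP-coupled luminescence with CellTiter-Glo after 10 min at room temperature.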
# % is set by controls: 0 for no effect and ±100 for the full control effect; potency is the fitted concentration of half-maximal effect.
Molecule,max response,Potency
COc1ccc2cc([C@H](C)CO)ccc2c1,0.171% (inactive),
CC(C)(C)CC(C)(C)c1cc(Cc2cc(C(C)(C)CC(C)(C)C)cc(-n3nc4ccccc4n3)c2O)c(O)c(-n2nc3ccccc3n2)c1,-2.05% (inactive),
CC(=O)Nc1c(I)c(C(=O)O)c(I)c(N(C)C(C)=O)c1I,3.77% (inactive),
O=C(CO)[C@@H](O)[C@H](O)[C@@H](O)C(=O)O,-10% (inactive),
CN1CCN(C(c2ccccc2)c2ccc(Cl)cc2)CC1 (configuration not stated),0.99% (inactive),
CC/C=C\C/C=C\C/C=C\C/C=C\C/C=C\CCCC(=O)O,-1.96% (inactive),
NC(N)=NCC1COC2(CCCCC2)O1 (configuration not stated),1.43% (inactive),
CC(C)=CCC/C(C)=C/C=C/C(C)=C/C=C/C(C)=C/C=C/C=C(C)/C=C/C=C(C)/C=C/C=C(\C)CCC=C(C)C,-16.3% (inactive),
Cc1ccccn1,-6.48% (inactive),
C=CC(C)(O)CC/C=C(\C)CCC=C(C)C (configuration not stated),0.0537% (inactive),
CCCCCCCCCC(=O)NO,-3.47% (inactive) and -15% (inactive),
Cc1cc(-c2ccc(N=Nc3c(S(=O)(=O)O)cc4cc(S(=O)(=O)O)cc(N)c4c3O)c(C)c2)ccc1N=Nc1c(S(=O)(=O)O)cc2cc(S(=O)(=O)O)cc(N)c2c1O,,9.2 µM (active)
C[C@@H]1O[C@@H](OC[C@H]2O[C@@H](Oc3c(-c4ccc(OCCO)c(OCCO)c4)oc4cc(OCCO)cc(O)c4c3=O)[C@H](O)[C@@H](O)[C@@H]2O)[C@H](O)[C@H](O)[C@H]1O,-2.8% (inactive),
CC(C)=CCC/C(C)=C/CC/C(C)=C/CC/C=C(\C)CC/C=C(\C)CCC=C(C)C,6.34% (inactive) and -6.32% (inactive),
CN(C)c1ccc(C(=C2C=CC(=[N+](C)C)C=C2)c2c(O)c(S(=O)(=O)[O-])cc3cc(S(=O)(=O)O)ccc23)cc1,,14.6 µM (active)
CNC(C)CCC=C(C)C (configuration not stated),-7.11% (inactive),
C[C@H](CCC(=O)O)[C@H]1CC[C@H]2[C@@H]3[C@H](O)C[C@@H]4C[C@H](O)CC[C@]4(C)[C@H]3C[C@H](O)[C@]12C,1.07% (inactive),
O=C1c2ccccc2C(=O)C1c1ccc(Cl)cc1,-7.12% (inactive),
CCN(CC)CCOc1ccccc1OC,3.77% (inactive),

Molecule,max response,Potency
CCc1ccc(S(=O)(=O)O)cc1,6.98% (inactive),
O=C(O)CC/C=C\CC[C@@H]1[C@@H](N2CCCCC2)[C@@H](O)C[C@@H]1OCc1ccc(-c2ccccc2)cc1,-15.9% (inactive),
CC(C)c1ncc([N+](=O)[O-])n1C,-7.8% (inactive),
O=C1c2ccccc2C(=O)C1c1ccc(F)cc1,-8.05% (inactive),
CCCCC(=O)O[C@H]1CC[C@H]2[C@@H]3CCc4cc(O)ccc4[C@H]3CC[C@]12C,0.0537% (inactive),
Cc1cccc(C)c1Nc1ncccc1C(=O)O,-0.608% (inactive),
Cc1ncc(C[n+]2csc(CCOP(=O)(O)OP(=O)(O)O)c2C)c(N)n1,-1.51% (inactive),
O=C(O)c1ccc(NC(=O)[C@H](Cc2ccc(O)cc2)NC(=O)c2ccccc2)cc1,7.82% (inactive),
C=CCOc1ccc(CC(=O)O)cc1Cl,11.1% (inactive),
O.O.O.O.O.O.O.O=S(=O)([O-])[O-].[Co+2],-0.614% (inactive),
Nc1nccs1,-12.3% (inactive),
CC(C)(C)NCC(O)c1ccc(O)c(CO)n1 (configuration not stated),-3.71% (inactive),
CN1CCC(OC(=O)C(Oc2ccc(Cl)cc2)Oc2ccc(Cl)cc2)CC1,-2.63% (inactive),
H-RKDVY-OH,-14.8% (inactive),
CC(C)[C@@H]1CC[C@@H](C)C[C@H]1O,-7.15% (inactive),
CC(C)(C)NC[C@H](O)COc1ccccc1C1CCCC1,1.39% (inactive),
O=c1n(CC2CO2)c(=O)n(CC2CO2)c(=O)n1CC1CO1 (configuration not stated),23% (inactive),
COC(=O)c1ccccc1O,-4.17% (inactive),
